The values that follow come from the supplement of paper PMC6555819.

In this experiment the test system is VDR:RXRa (NR concentration 270 nM, RXRa partner concentration 90 nM). Description: PBM binding z-score (relative to random genomic background probes); higher = stronger binding; sequences stand for … in GC…GCGATTGACAGCGTAGAATGAAGG
The protocol:
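Protein-binding microarray (Agilent 4x180K custom design, double-stranded 60-nt probes: 5' GC cap, 34-nt variable region, 24-nt constant primer region; full probe sequence given). Purified or IVT nuclear receptor:RXRα heterodimers (3:1 NR:RXRα, mostly 270:90 nM) or homodimers were incubated for 1 h in PBS with 2% milk and no ligand, then detected with Alexa488 antibodies. Fluorescence from o1-orientation probes (~5 replicates averaged) was converted to z-scores against 500 random hg19 background probes. Variable regions are seed direct-repeat (DR0–DR5) sites, all their single-nucleotide variants and half-site ablations.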
Sequence ATCTCTAGGTAAAGATAGTTAAGTGAATGCAAAT displayed a PBM binding z-score of 0.487. The sequence TGAATGAGGTTCTAAGATCAGGGAACGTTGCAAA gave a PBM binding z-score of -0.428.

ACTATTAGTTGATACGAGGGCAACCGATAGGTTG: the PBM binding z-score stood at 0.867. As to TAGCCTAGGTCATGCGGGCCAGTACAGTGTCGGC, the PBM binding z-score was 2.83. For GATACAGGGTCAAGGCCAGATTACGCGTATTGAT, the PBM binding z-score came out at 4.45. Consider CCGACTGTGGCATAAGGTTACCATAAGCCAGCCC, for which the PBM binding z-score came to 0.153. Consider GTACCAAGGTGAATAGGTCCTTGATGAGTAGGCG, for which the PBM binding z-score was 0.968.

Consider CCTAGTAGGTCAAGGTCACACACGCTATAGGTAC, for which the PBM binding z-score is 5.04.

TCGAGTAGGTTAGGGTCATTCAGAATGGCGTCGA had a PBM binding z-score of 4.32. TCTAGCAGGCTAGAGGGTCACTCAAGAGGTACGG showed a PBM binding z-score of 1.38. Turning to GCAGACAGGTGAAACGCAGGTGACTCAGGGTGGC, the PBM binding z-score was -0.335. Sequence GCTGCTAGGTCAACGGATGGTCAGCTAAAGCTCG yielded a PBM binding z-score of 0.92. As for CATACAGGGTCAGCTACGCCAGAGTAGGGACGGC, the PBM binding z-score worked out at 2.74. The sequence TAGCCTAGGCCATTGGGCCAGTATAGTACGCATC registered a PBM binding z-score of -0.626. Take ATCTCTAGGTAAGACTCAGATCAGTGAAGAACGC: the PBM binding z-score was 0.238. To CAGCCTAGGTCAGGGCGAGTATAGGAGGAACGTT belongs 0.552; to CGAACGAGGACATGAGTTGATAGCAAATGCCGAT, 0.112. TCTATTAGTTTATTAGGGCAACCGAAACAGCGGA returned a PBM binding z-score of 1.03.

For the sequence ATACCAAGGGGATCGTGAGGTCGTTGATACTAAC, the PBM binding z-score came out at 1.88. Sequence ACGTACGGGTCAACGAGGTTATAGCACGCGTATA registered a PBM binding z-score of 7.49.

For GGAACGAGGGCAATTTGATAGCAGAGTTTGATGG, the PBM binding z-score was 0.368.

As to ATATGTAGGTTACATCCGGGACATTCAGGCTATG, the PBM binding z-score came to 1.14. CGAACGAGGGCATGAGTTGTTAGCAAATGCCGAT registered a PBM binding z-score of 0.896.

Sequence TCTATTACTTGAAGGGCAACCGACGAGTCCGTTT yielded a PBM binding z-score of 1.28. TCATATAGGTAAAAGATGAAAGTCGGTGTGGTAA came in with a PBM binding z-score of 0.912. TCTTGTAGATCATCAGGAGGTTAAGAAAGATCGA: the PBM binding z-score was determined as 0.351. In turn, CCGAGTAGTTTATGGGGCATTCAGGCAACGGTGA registered a PBM binding z-score of -0.229. In the case of TGAATAAGGTTAAAGATCAGGGAACGTGGCGTCG, the PBM binding z-score worked out at 1.37. With CGTCCAATGTCAAGGTCAGTGAAAGAGACTCGAA, the PBM binding z-score was 2.08. As for TATACAGCGTCAAAGGCCAGAGTACGAATGTCGA, the PBM binding z-score is -0.305. Consider ACTATTAGTTGACTTAGCGCAACCGATACGACGC, for which the PBM binding z-score amounted to 0.0494. Consider CCTATTAGTTGATCATAAGGGCAACCGAAGCTCG, for which the PBM binding z-score came to 0.485. For CGAACTAGGTCATTGACAGGATAGTGAATAGTAA, the PBM binding z-score was determined as 1.64. The sequence GCGACTGGGGGAAAGCAGGTTACCATAAGGTTGG came in with a PBM binding z-score of 0.39.

Regarding ATCTCTAGGTAAGACTCAGGTCAGTGAAGAACGC, the PBM binding z-score is 0.693. AGAATGAGGTTAAGACCAGGGAAACAGAATACAT had a PBM binding z-score of 1.03. For TCTAGTTGGTCAAACGTCACACACTCGAAATGCG the value was 0.811; for CCTTACGGGTCACTCCAGGGTATAGCATCGGAGT, 3.25; for TCATATAAGTAAAAGGTGAAAGTCGGTGTGGTAA, 1.24. TCTTGTAGATCAATAGAGATTAAGAAAGTGCGCT gave a PBM binding z-score of 0.285.
